# Source: PubChem BioAssay (EPA / NIEHS)
# The source made the active and inactive calls. How the source made its calls: active means hit-call score of the fitted dose curve at least 0.9, where 1 is the maximum; inactive means score below 0.9.
# Columns and labels:
# [1] = BSK_hDFCGF_SRB: Viability Assessment in the BioMAP Diversity Plus: hDFCGF Assay (AID 2283061); details: primary human foreskin fibroblasts;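 further: cells exposed to compound for 24 h before the read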
# Method in brief: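 Viability was read as total protein: after 10% TCA fixation, wells were stained with 0.1% sulforhodamine B and read at 560 nm. Primary human foreskin fibroblasts were dosed for 24 h, with bidirectional fitting versus DMSO.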
# [2] = read-out: TIMP metallopeptidase inhibitor 1 (TIMP1), TIMP1 (gene 7076); assay: BSK_hDFCGF_TIMP1: BioMAP Diversity Plus: hDFCGF Assay for TIMP metallopeptidase inhibitor 1 (TIMP1) Biomarker Activity (AID 2283062); details: primary human foreskin fibroblasts; actives raise or lower the signal
# Method in brief: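 TIMP-1 measured by ELISA 24 h after chemical dosing of primary human skin fibroblasts, with gain or loss fitted relative to DMSO. Parallel SRB staining (560 nm) monitored overt cytotoxicity.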
# [3] = read-out: Monokine induced gamma interferon (MIG), CXCL9 (gene 4283); assay: BSK_hDFCGF_MIG: BioMAP Diversity Plus: hDFCGF Assay for Monokine induced gamma interferon (MIG) Biomarker Activity (AID 2283063); details: primary human foreskin fibroblasts; actives raise or lower the signal
# Method in brief: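 Human primary foreskin fibroblasts in the hDFCGF system, exposed to test chemical for 24 h; MIG measured by ELISA. Bidirectional curve fitting against DMSO negative control as activity baseline.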
# [4] = read-out: Matrix Metallopeptidase 1 (MMP1), MMP1 (gene 4312); assay: BSK_hDFCGF_MMP1: BioMAP Diversity Plus: hDFCGF Assay for Matrix Metallopeptidase 1 (MMP1) Biomarker Activity (AID 2283064); details: primary human foreskin fibroblasts; actives raise or lower the signal
# Method in brief: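 ELISA read-out of MMP1 from human foreskin fibroblasts (primary skin cells), 24 h post-dose. Gain or loss of signal was fitted bidirectionally versus DMSO negative control; cytotoxicity was checked by SRB in parallel cultures.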
# [5] = read-out: Vascular cell adhesion molecule 1 (VCAM1), VCAM1 (gene 7412); assay: BSK_hDFCGF_VCAM1: BioMAP Diversity Plus: hDFCGF Assay for Vascular cell adhesion molecule 1 (VCAM1) Biomarker Activity (AID 2283065); details: primary human foreskin fibroblasts; actives raise or lower the signal;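 on AC50: VCAM-1 protein level quantified by ELISA after 24 h chemical exposure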
# Method in brief: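 ELISA readout of VCAM-1 on human dermal fibroblast primary cultures, 24 h after chemical exposure. Gain or loss of signal fitted in both directions against DMSO baseline.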
# [6] = read-out: Plasminogen activator inhibitor-1 (PAI1), SERPINE1 (gene 5054); assay: BSK_hDFCGF_PAI1: BioMAP Diversity Plus: hDFCGF Assay for Plasminogen activator inhibitor-1 (PAI1) Biomarker Activity (AID 2283066); details: primary human foreskin fibroblasts; actives raise or lower the signal
# Method in brief: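 Human skin fibroblast cultures receive chemical for 24 h before PAI-1 is measured by ELISA; signal changes are fitted bidirectionally against DMSO-treated wells.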
# [7] = read-out: Intercellular Adhesion Molecule 1 (ICAM1), ICAM1 (gene 3383); assay: BSK_KF3CT_ICAM1: BioMAP Diversity Plus: KF3CT Assay for Intercellular Adhesion Molecule 1 (ICAM1) Biomarker Activity (AID 2283067); details: primary human keratinocytes with fibroblasts; actives raise or lower the signal
# Method in brief: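 Cell-surface ICAM-1 was measured by ELISA 24 h after dosing primary human skin keratinocytes co-cultured with fibroblasts. Parallel SRB staining tracked overt cytotoxicity. Gain or loss of signal was fitted relative to DMSO.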
# [8] = read-out: Interferon-gamma inducible Protein 10 (IP10), CXCL10 (gene 3627); assay: BSK_KF3CT_IP10: BioMAP Diversity Plus: KF3CT Assay for Interferon-gamma inducible Protein 10 (IP10) Biomarker Activity (AID 2283068); details: primary human keratinocytes with fibroblasts; actives raise or lower the signal
# Method in brief: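 KF3CT co-culture (keratinocytes + foreskin fibroblasts), 24 h compound, IP-10 by ELISA; bidirectional fit vs DMSO baseline.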
# [9] = BSK_KF3CT_SRB: Viability Assessment in the BioMAP Diversity Plus: KF3CT Assay (AID 2283069); details: primary human keratinocytes with fibroblasts;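 further: total protein by sulforhodamine B staining as a cytotoxicity measure; read 24 h after compound addition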
# Method in brief: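 SRB read-out at 560 nm (0.1% stain, TCA-fixed cells) gauges overt cytotoxicity in a human skin keratinocyte–fibroblast co-culture 24 h post-dosing. Signal change was fitted bidirectionally relative to DMSO control.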
# [10] = read-out: Interleukin-1 alpha (IL1a), IL1A (gene 3552); assay: BSK_KF3CT_IL1a: BioMAP Diversity Plus: KF3CT Assay for Interleukin-1 alpha (IL1a) Biomarker Activity (AID 2283070); details: primary human keratinocytes with fibroblasts; actives raise or lower the signal
# Method in brief: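 Primary skin co-culture (keratinocytes, foreskin fibroblasts), 24 h exposure; ELISA for IL-1a; bidirectional curve fit vs DMSO.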
# [11] = read-out: TIMP metallopeptidase inhibitor 2 (TIMP2), TIMP2 (gene 7077); assay: BSK_KF3CT_TIMP2: BioMAP Diversity Plus: KF3CT Assay for TIMP metallopeptidase inhibitor 2 (TIMP2) Biomarker Activity (AID 2283071); details: primary human keratinocytes with fibroblasts; actives raise or lower the signal
# Method in brief: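 Measurements come from ELISA detection of TIMP-2 at 24 hours in a dosed human keratinocyte and foreskin fibroblast co-culture. DMSO serves as negative control and baseline.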
# [12] = read-out: Transforming growth factor beta 1 (TGFb1), TGFB1 (gene 7040); assay: BSK_KF3CT_TGFb1: BioMAP Diversity Plus: KF3CT Assay for Transforming growth factor beta 1 (TGFb1) Biomarker Activity (AID 2283072); details: primary human keratinocytes with fibroblasts; actives raise or lower the signal
# Method in brief: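 TGF-b1 ELISA on a 24 h dosed co-culture of human keratinocytes and foreskin fibroblasts; cytotoxicity tracked in parallel cultures by SRB staining.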
# [13] = read-out: C-C motif chemokine 2 (Homo sapiens) (UniProt P13500); assay: BSK_KF3CT_MCP1: BioMAP Diversity Plus: KF3CT Assay for Monocyte Chemoattractant Protein 1 (MCP1/CCL2) Biomarker Activity (AID 2283073); details: primary human keratinocytes with fibroblasts; actives raise or lower the signal
# Method in brief: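 ELISA read-out of MCP-1, 24 h post-dose, in primary human skin keratinocytes co-cultured with fibroblasts. Parallel SRB staining monitors cytotoxicity; changes fitted both directions relative to DMSO.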
# [14] = read-out: Matrix Metallopeptidase 9 (MMP9), MMP9 (gene 4318); assay: BSK_KF3CT_MMP9: BioMAP Diversity Plus: KF3CT Assay for Matrix Metallopeptidase 9 (MMP9) Biomarker Activity (AID 2283074); details: primary human keratinocytes with fibroblasts; actives raise or lower the signal;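 on AC50: MMP9 protein level quantified by ELISA in the co-culture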
# Method in brief: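 ELISA read-out of MMP-9 at 24 h post-dosing in a co-culture of human skin keratinocytes and foreskin fibroblasts. Gain or loss of signal was fitted in both directions against DMSO.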
# [15] = read-out: urokinase plasminogen activator (uPA), PLAU (gene 5328); assay: BSK_KF3CT_uPA: BioMAP Diversity Plus: KF3CT Assay for urokinase plasminogen activator (uPA) Biomarker Activity (AID 2283075); details: primary human keratinocytes with fibroblasts; actives raise or lower the signal
# Method in brief: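 Skin co-culture (keratinocytes + foreskin fibroblasts), human primary; 24 h post-dose; uPA by ELISA; gain/loss fit vs DMSO baseline.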
# CD40, CD40 (gene 958) = assay: BSK_LPS_CD40: BioMAP Diversity Plus: LPS Assay for CD40 Biomarker Activity (AID 2283076); details: primary human HUVEC with PBMC; actives raise or lower the signal
# Method in brief: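 In the LPS system of human endothelial cells with peripheral blood mononuclear cells, CD40 levels were read by ELISA 24 h post-treatment. Signal changes in either direction were fitted against the DMSO baseline, with parallel SRB protein staining.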
# [16] = read-out: E-selectin (Homo sapiens) (UniProt P16581); assay: BSK_LPS_Eselectin: BioMAP Diversity Plus: LPS Assay for Eselectin Biomarker Activity (AID 2283077); details: primary human HUVEC with PBMC; actives raise or lower the signal
# Method in brief: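 E-selectin ELISA on LPS-stimulated endothelial cell/PBMC co-cultures, read 24 h post-treatment; gains and losses fitted against DMSO. Parallel SRB staining (0.1% SRB after 10% TCA fixation, 560 nm) flags overt cytotoxicity.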
# [17] = read-out: Interleukin-8 (IL8), CXCL8 (gene 3576); assay: BSK_LPS_IL8: BioMAP Diversity Plus: LPS Assay for Interleukin-8 (IL8) Biomarker Activity (AID 2283078); details: primary human HUVEC with PBMC; actives raise or lower the signal
# Method in brief: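 ELISA read-out of IL-8 after 24 h chemical treatment of LPS-activated endothelial/PBMC human primary co-cultures. Changes either up or down relative to DMSO; overt cytotoxicity checked by sulforhodamine B staining in parallel wells.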
# [18] = BSK_LPS_SRB: Viability Assessment in the BioMAP Diversity Plus: LPS Assay (AID 2283079); details: primary human HUVEC with PBMC;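 further: total protein by sulforhodamine B absorbance as a cytotoxicity measure; measured one day after compound addition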
# Method in brief: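 SRB viability endpoint: cells fixed with 10% TCA, stained with 0.1% SRB, read at 560 nm, 24 h post-dose. HUVEC/PBMC co-culture; signal change in either direction scored relative to DMSO.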
# [19] = read-out: Interleukin-1 alpha (IL1a), IL1A (gene 3552); assay: BSK_LPS_IL1a: BioMAP Diversity Plus: LPS Assay for Interleukin-1 alpha (IL1a) Biomarker Activity (AID 2283080); details: primary human HUVEC with PBMC; actives raise or lower the signal
# Method in brief: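 Readout is IL-1a level by ELISA, 24 h post-dose, fitted as gain or loss relative to DMSO. System: LPS-activated human primary co-culture of vascular endothelium and peripheral blood mononuclear cells, with parallel SRB total-protein cytotoxicity.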
# Chain of E-selectin (Homo sapiens) (P16581 whole entry, looked up): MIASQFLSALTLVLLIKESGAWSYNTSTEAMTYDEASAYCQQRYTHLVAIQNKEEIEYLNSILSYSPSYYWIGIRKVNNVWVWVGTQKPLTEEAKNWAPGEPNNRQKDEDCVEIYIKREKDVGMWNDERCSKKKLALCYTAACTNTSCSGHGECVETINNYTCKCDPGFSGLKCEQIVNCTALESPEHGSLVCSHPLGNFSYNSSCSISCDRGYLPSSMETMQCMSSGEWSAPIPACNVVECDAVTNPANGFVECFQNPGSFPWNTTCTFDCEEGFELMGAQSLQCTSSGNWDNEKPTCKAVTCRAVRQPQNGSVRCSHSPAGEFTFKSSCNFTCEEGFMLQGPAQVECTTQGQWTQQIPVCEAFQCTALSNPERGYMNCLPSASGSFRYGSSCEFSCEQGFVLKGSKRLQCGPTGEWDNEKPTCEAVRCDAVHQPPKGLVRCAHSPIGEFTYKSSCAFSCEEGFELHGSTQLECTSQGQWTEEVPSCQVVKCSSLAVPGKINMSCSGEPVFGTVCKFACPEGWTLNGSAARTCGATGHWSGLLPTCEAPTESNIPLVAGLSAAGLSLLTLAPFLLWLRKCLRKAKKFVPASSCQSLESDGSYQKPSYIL
compound,measurement,setting,value
N#Cc1c(Cl)cccc1Cl,outcome,[1],inactive
same,outcome,[2],inactive
same,outcome,[3],inactive
same,outcome,[4],inactive
same,outcome,[5],inactive
same,outcome,[6],inactive
same,outcome,[7],inactive
same,outcome,[8],inactive
same,outcome,[9],inactive
same,outcome,[10],inactive
same,outcome,[11],inactive
same,outcome,[12],inactive
same,outcome,[13],inactive
same,outcome,[14],inactive
same,outcome,[15],inactive
same,outcome,"CD40, CD40 (gene 958)",inactive
same,AC50,[16],0.0841 µM (active)
same,outcome,[17],inactive
same,outcome,[18],inactive
same,outcome,[19],inactive
O=C1C2CC=CCC2C(=O)N1SC(Cl)(Cl)Cl (configuration not stated),AC50,[1],6.26 µM (active)
same,outcome,[2],inactive
same,AC50,[3],7.37 µM (active)
same,AC50,[4],10.7 µM (active)
same,AC50,[5],5.37 µM (active)
same,AC50,[6],7.58 µM (active)
same,AC50,[7],9.86 µM (active)
same,AC50,[8],10.3 µM (active)
same,AC50,[9],5.79 µM (active)
same,AC50,[11],11.2 µM (active)
same,AC50,[13],11.8 µM (active)
same,AC50,[14],8.54 µM (active)
same,AC50,"CD40, CD40 (gene 958)",22.3 µM (active)
same,AC50,[16],29.5 µM (active)
same,AC50,[17],25.2 µM (active)
same,outcome,[18],inactive
same,outcome,[19],inactive
CCOc1cc(C(C)(C)C)ccc1C1COC(c2c(F)cccc2F)=N1 (configuration not stated),AC50,[1],19.7 µM (active)
same,AC50,[2],13.8 µM (active)
same,AC50,[3],29.4 µM (active)
same,AC50,[4],14.3 µM (active)
same,AC50,[5],15.3 µM (active)
same,AC50,[6],12.3 µM (active)
same,AC50,[7],31.3 µM (active)
same,AC50,[8],17.3 µM (active)
same,AC50,[9],8.44 µM (active)
same,AC50,[10],11.2 µM (active)
same,AC50,[11],15.1 µM (active)
same,AC50,[12],33 µM (active)
same,AC50,[13],20 µM (active)
same,AC50,[14],14.8 µM (active)
same,AC50,[15],27.1 µM (active)
same,AC50,"CD40, CD40 (gene 958)",29.2 µM (active)
same,AC50,[16],33.2 µM (active)
same,AC50,[17],26 µM (active)
same,AC50,[18],26.2 µM (active)
same,AC50,[19],30.5 µM (active)
COC(=O)N(C(=O)N1CO[C@@]2(C(=O)OC)Cc3cc(Cl)ccc3C2=N1)c1ccc(OC(F)(F)F)cc1,AC50,[1],3.65 µM (active)
same,outcome,[2],inactive
same,outcome,[3],inactive
same,outcome,[4],inactive
same,outcome,[5],inactive
same,AC50,[6],5.54 µM (active)
same,outcome,[7],inactive
same,AC50,[8],13.3 µM (active)
same,outcome,[9],inactive
same,outcome,[10],inactive
same,outcome,[11],inactive
same,outcome,[12],inactive
same,outcome,[13],inactive
same,AC50,[14],3.16 µM (active)
same,outcome,[15],inactive
same,AC50,"CD40, CD40 (gene 958)",12.4 µM (active)
same,outcome,[16],inactive
same,AC50,[17],5.43 µM (active)
same,AC50,[18],5.89 µM (active)
same,outcome,[19],inactive
